# Assay outcomes as filed in PubChem BioAssay.
# TGFb inhibitor: blocks TGF-b signaling | AID 588855 | Potency, µM (top dose mostly 46.1 µM), without a hit: at the top dose activity, negative = inhibition, most hits filed as inhibitors | HepG2 CAGA-GFP TGF-b/SMAD3 reporter, GFP fluorescence, 18 h; TGF-beta stimulated, 500 pg/mL final | 1.2% of 410,000 active; also: potency is read from the fitted curve at half-maximal effect; % is scaled to controls: 0 for no effect and ±100 for the full control effect; nearly all actives have a fitted effect of over 65% in size
#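 Using HEPG2 CAGA-GFP reporter cells at 1000 cells/well, we pinned test compounds, stimulated with recombinant TGF-beta (500 pg/mL final) and measured total well GFP after 18 h.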
# TDP1 block: TDP1 (human) enzyme inhibition. Q9NUW8. recombinant TDP1, AlphaScreen DNA substrate cleavage. Potency, µM (doses to about 130 µM), without a hit: at the highest dose activity change, negative = inhibition, actives largely listed as inhibitors. 0.28% of 350,000 active; also: potency is read from the fitted curve at half-maximal effect; % is scaled to controls: 0 for no effect and ±100 for the full control effect; nearly all actives have a fitted effect of over 40% in size
# Target sequence (Q9NUW8 whole entry, looked up): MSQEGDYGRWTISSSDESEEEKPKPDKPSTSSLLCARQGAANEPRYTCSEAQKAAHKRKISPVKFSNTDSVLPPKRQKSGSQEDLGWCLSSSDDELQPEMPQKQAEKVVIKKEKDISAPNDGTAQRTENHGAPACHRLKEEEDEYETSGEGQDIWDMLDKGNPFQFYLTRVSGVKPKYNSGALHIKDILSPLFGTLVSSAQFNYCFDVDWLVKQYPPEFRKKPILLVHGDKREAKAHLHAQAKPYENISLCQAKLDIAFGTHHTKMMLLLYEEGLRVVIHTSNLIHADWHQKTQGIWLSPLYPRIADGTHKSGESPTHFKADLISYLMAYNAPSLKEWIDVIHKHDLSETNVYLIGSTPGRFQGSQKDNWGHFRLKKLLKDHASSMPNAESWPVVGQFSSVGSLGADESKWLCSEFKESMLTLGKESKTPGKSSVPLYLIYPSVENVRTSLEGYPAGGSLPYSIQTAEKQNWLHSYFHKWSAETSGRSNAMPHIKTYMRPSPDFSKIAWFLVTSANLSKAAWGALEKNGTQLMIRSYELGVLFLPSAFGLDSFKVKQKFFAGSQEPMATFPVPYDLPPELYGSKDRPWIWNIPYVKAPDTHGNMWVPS
#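 Signal: AlphaScreen proximity between streptavidin donor and anti-FITC acceptor beads on intact substrate. Reaction: Tdp1 1 nM, substrate 15 nM final, 5 min RT after 15 min compound preincubation.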
# HepG2 tox: kills HepG2 cells in TGF-b inhibitor counter-screen; HepG2 CAGA-GFP viability, ATP luminescence, 18 h; Potency, µM (titrated, usually from 46.1 µM), for inactives: at the top dose activity change, negative = cytotoxicity, usual class: cytotoxic; 0.76% of 410,000 active; AID 588856; also: potency is read from the fitted curve at half-maximal effect
#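 HepG2 CAGA-GFP cells (1000/well, DMEM with 1% FBS) received compound, then TGF-beta at 500 pg/mL final, and were incubated 18 hours at 37 degrees C. Viability was read by CellTiter-Glo luminescence. Media-only wells were set as complete cell-killing and DMSO as no toxicity.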
# DT40 TDP1 no CPT: qHTS for Inhibitors of human tyrosyl-DNA phosphodiesterase 1 (TDP1): qHTS in cells in absence of CPT | DT40 Tdp1-/- hTDP1 cells, no CPT, ATP luminescence, 48 h | Potency, µM (doses to about 46.2 µM), inactives show at the highest dose activity change, negative = growth inhibition, actives largely listed as inhibitors | 15% of 420,000 active | AID 686978, 2013; also: potency is read from the fitted curve at half-maximal effect; % is scaled to controls: 0 for no effect and ±100 for the full control effect; nearly all actives have a fitted effect of over 55% in size
#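 Camptothecin absent (DMSO only). Human TDP1-complemented DT40 knockout cells, 400 cells/well, 37 °C for minimum 48 hr; ATP measured via CellTiter-Glo, 30 min dark incubation, luminescence.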
# DT40 TDP1 CPT: growth inhibition of DT40 Tdp1-/-;hTDP1 cells with camptothecin (screen for TDP1 inhibitors); chicken DT40 Tdp1-/-;hTDP1 cells + 20 nM CPT, ATP luminescence, 48 h; Potency, µM (highest dose often 46.2 µM), for inactives: at the top dose activity change, negative = growth inhibition, actives largely listed as inhibitors; 12% of 420,000 active; AID 686979; also: potency is read from the fitted curve at half-maximal effect; % is scaled to controls: 0 for no effect and ±100 for the full control effect; nearly all actives have a fitted effect of over 55% in size
#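 Chicken DT40 Tdp1-/- cells complemented with human TDP1, 400 cells/well, exposed to compounds plus 20 nM camptothecin for at least 48 h at 37 C; viability read as ATP content by CellTiter-Glo luminescence.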
# IL1B secr inh: blocks inflammasome-driven IL-1 beta release | 4.7% of 360,000 active | activity change, % at 57.5 µM | AID 743279 | THP-1 LPS/ATP IL-1B secretion, AlphaLISA, 16 h; active compounds read low; in the data active = activity change below about -50%; inconclusive = mostly about -30% to -49%; also: % is scaled to controls: 0 for no effect and ±100 for the full control effect
#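 Secreted IL-1B measured by AlphaLISA bead assay after 16 h compound exposure of THP-1 cells; compounds (final up to 57.5 uM) added 1 h before LPS (250 ng/mL) and ATP (1.25 mM) stimulation; lower signal means less secretion.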
# Numbers without * were called inactive; u = inconclusive; x = no result shown; [ ] = dose if it differs, or a comment. Most compounds without a hit are left out; they make up all but 19% or so of the library. Unless noted, calls follow the shape of the dose curve; as a rule, active = well fitted curve in the direction sought with a large enough effect; inconclusive = small, poorly fitted or top-dose-only effect, or another doubt; inactive = no such curve, though single readings can be large; an effect the other way counts as inactive or inconclusive.
SMILES,TGFb inhibitor,TDP1 block,HepG2 tox,DT40 TDP1 no CPT,DT40 TDP1 CPT,IL1B secr inh
Cc1cc(N2CCN(c3ncccn3)CC2)nc2c(C)cccc12,-27%,x,-28%,15µM*,u,40
CC(C)CCNC(=O)c1ccc(CSCc2cccc(F)c2)o1,1%,2%,-16%,-29%,u,-63*
Cc1ccc(C(O)c2ncc(-c3cccc(C(F)(F)F)c3)[nH]2)cc1F (configuration not stated),u,x,-53%,13µM*,26µM*,-5
O=C(CSc1cn(CCNC(=O)c2c(F)cccc2F)c2ccccc12)Nc1ccccc1F,-8%,8%,-1%,21µM*,u,x
O=C(Oc1ccc([N+](=O)[O-])cc1)C1CC(=O)N(c2ccc3c(c2)OCCO3)C1 (configuration not stated),-1%,x,-19%,3%,1%,6
CCOC(=O)c1c(C)n(-c2ccc(C)cc2)c2c(C(C(C)=O)C(=O)O)c(Br)c(O)c(O)c12 (configuration not stated),u,9%,-1%,23µM*,23µM*,-8
CN(C)c1oc(-c2ccccc2Cl)nc1S(=O)(=O)c1ccccc1,-11%,9%,-33%,21µM*,u,-17
CN1CCN(c2cc(-c3ccc4ccccc4c3)nc3ccnn23)CC1,8%,x,-25%,u,23µM*,-18
COc1ccc(NC(=O)C2C(c3ccccc3)C2(Cl)Cl)cc1 (configuration not stated),-31%,1%,-49%,u,u,-13
NC(=O)c1ccc(NC(=O)CNC(=O)c2sc3ccccc3c2Cl)cc1,22%,-10%,-1%,-10%,-22%,-24
CC(=O)c1c(C)[nH]c(-c2ccccc2)c1C,0%,3%,10%,-12%,3%,-1
O=C(Nc1ccccc1F)c1oc2ccccc2c1NC(=O)C12CC3CC(CC(C3)C1)C2,2%,6%,-32%,4%,-6%,x
Cc1cc(C(=O)C(=O)Nc2nnc(C(C)C)s2)c(C)n1-c1ccccc1,1%,9%,-31%,-10%,u,x
Cc1cc(=O)oc2cc(OCC(=O)Nc3c(C(C)C)cccc3C(C)C)ccc12,-13%,5%[12.3 µM],-2%,13µM*,u,x
Cc1ccc(/C=C/c2onc(C)c2S(=O)(=O)N2CCC(C(=O)NCc3ccc(Cl)cc3)CC2)cc1,-3%,3%,-3%,-17%,-30%,x
CN(Cc1nc2ccccc2c(=O)[nH]1)C(=O)c1cc2c(s1)CCCCC2,11%,0%,10%,16µM*,23µM*,35
N#C/C(=C\C=C\c1ccccc1)C(=O)Nc1ccccc1,u,5%,-8%,-4%,-6%,37
COc1cc(C(=O)NCC(=O)N/N=C/c2c(C)[nH]c3ccccc23)cc(OC)c1OC,-6%,6%,-8%,26µM*,u,-4
CCOC(=O)c1c(C)c(-c2ccccc2)n(CC(=O)NC(CC)Cc2ccccc2)c1C (configuration not stated),-19%,2%,8%,u,u,x
CCOC(=O)N1CCC(NC(=O)CS(=O)Cc2nc(-c3ccc(C)cc3)oc2C)CC1 (configuration not stated),5%,6%,-1%,-15%,u,10
O=[N+]([O-])c1ccc(N2CCN(C(=S)Nc3cccc(F)c3)CC2)cc1,u,5%,-8%,9.2µM*,8.2µM*,-20
CCOC(=O)/C(=C\C=C1/Sc2cc(OCC)c(OCC)cc2N1CC)C(C)=O,252%,-1%,10%,2.3µM*,1.8µM*,-93*
Cc1cccc(N2CCN(C(=O)C3CCN(S(=O)(=O)c4cccc5cccnc45)CC3)CC2C)c1 (configuration not stated),2%,5%,0%,18µM*,13µM*,-2
CCOc1ccc(N2C(=O)CC(N(Cc3ccco3)C(C)=O)C2=O)cc1 (configuration not stated),u,10%,2%,2%,12%,-14
Cc1ccc(NC(=O)Nc2ccccc2)nc1,0%,x,113%,-7%,9%,-25
SMILES,TGFb inhibitor,TDP1 block,HepG2 tox,DT40 TDP1 no CPT,DT40 TDP1 CPT,IL1B secr inh
CC1CCN(C(=O)Cn2c3ccc(F)cc3c3nc4n(c(=O)c32)CCCS4)CC1,u,2%,-14%,u,u,-4
S=C(Nc1ccccc1)Nc1ccc(Cl)cc1Cl,2%,-3%,-18%,u,18µM*,-1
COc1cccc(/C=N/NC(=O)c2cc(-c3ccccn3)nc3ccccc23)c1O,-24%,2%,-3%,8.2µM*,9.2µM*,87
CC1(C)OC(=O)C2(Cc3ccccc3N3CCC(c4ccccc4)CC32)C(=O)O1 (configuration not stated),25%,2%,4%,6%,-3%,x
Cc1ccc(-n2[nH]c(C)c(/C=N/n3c(C)nc4ccccc4c3=O)c2=O)cc1,3%,11%,6.3µM*,23µM*,6.5µM*,37
CN(Cc1ccc(Cl)cc1)C(C(=O)NC1CCCCC1)c1cc2ccccc2o1 (configuration not stated),u,x,-14%,u,-107%,-1
Cc1ccccc1N1CC(O)(c2ccccc2)[N+]2=C1SCC2 (configuration not stated),-34%,1%,-14%,u,u,17
Cc1ccc(NC(=O)CN(C)CC(=O)Nc2cccc(F)c2)cc1S(=O)(=O)N1CCCCCC1,u,-5%,-26%,u,u,-77*
COc1ccc(C)cc1NC(=O)CSc1nc(=O)n(Cc2ccco2)c2c1CCC2,u,5%,-52%,u,u,x
Cc1cc(C)cc(OCC(=O)NCC(c2ccc(Cl)cc2)N2CCCCC2)c1 (configuration not stated),-15%,3%,-13%,16µM*,21µM*,x
Cn1c(=O)c2c(nc(NCCCO)n2Cc2cccc(C(F)(F)F)c2)n(C)c1=O,0%,5%,-10%,15µM*,18µM*,11
CC(C)NC(=O)/C(C#N)=C/c1cccc(NC(=O)c2ccccc2Cl)c1,u,3%,-69%,15µM*,u,-104*
CCc1ccc(-n2c(=O)c3c4c(sc3n(Cc3ccccc3C#N)c2=O)CCC4)cc1,0%,2%,1%,-7%,-12%,x
CCOC(=O)Cc1ccc(NC(=O)N2CCC(CN3CCC(C)CC3)CC2)cc1,-4%,6%,-20%,-1%,3%,x
Cc1ccc(-c2nc(C(=O)NC3CCCCCC3)no2)cc1,-7%,x,-20%,18µM*,u,-6
CN1C(=O)C(O)(CC(=O)/C=C/c2ccco2)c2cc(Br)ccc21 (configuration not stated),-19%,1%,-24%,4.1µM*,6.5µM*,117
